# According to PubChem BioAssay AID488896 (Broad Institute, 2010):
# The campaign covered roughly 320,000 compounds. About 3,100 (0.97%) were called active. The entries come from a sample that favours actives as a whole. Unmarked numbers belong to inactive results.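 The calls were made as follows: active = mean replicate inhibition of at least 70% and a set share of replicates each scoring 70 or more; inconclusive = meets just one of the two criteria; inactive = fails both criteria.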
# Molecular target: Scavenger receptor class B member 1 (Mus musculus) (UniProt Q61009)
# Test: mouse SR-BI DiI-HDL uptake blockers – ldlA[mSR-BI] cells, fluorescence, single point, primary screen (AID 488896);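 also: 0% = median of neutral control wells and 100% = median of positive control wells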
# Settings: ldlA[mSR-BI] CHO cells, 3 h, at 12.5 µM, active compounds read high
# Sequence of Scavenger receptor class B member 1 (Mus musculus) (Q61009 whole entry, looked up): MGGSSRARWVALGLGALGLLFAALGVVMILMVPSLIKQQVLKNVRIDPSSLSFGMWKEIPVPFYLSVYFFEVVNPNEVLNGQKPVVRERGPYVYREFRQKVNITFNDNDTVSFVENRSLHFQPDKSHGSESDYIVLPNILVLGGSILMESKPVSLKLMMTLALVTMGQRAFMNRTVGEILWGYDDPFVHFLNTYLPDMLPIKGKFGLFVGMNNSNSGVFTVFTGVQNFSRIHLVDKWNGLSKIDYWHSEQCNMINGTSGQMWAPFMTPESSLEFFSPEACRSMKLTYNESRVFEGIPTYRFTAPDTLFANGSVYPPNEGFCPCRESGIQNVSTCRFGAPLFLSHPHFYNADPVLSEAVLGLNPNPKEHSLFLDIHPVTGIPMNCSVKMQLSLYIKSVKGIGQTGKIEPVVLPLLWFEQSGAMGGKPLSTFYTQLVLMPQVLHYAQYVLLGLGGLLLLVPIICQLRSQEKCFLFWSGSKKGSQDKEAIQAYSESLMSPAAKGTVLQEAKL
row,SMILES,inhibition
1,O=C1c2ccccc2C(=O)N1CCCCCCN1C(=O)c2ccccc2C1=O,7.39%
2,N#C/C(=C\c1ccccc1C(F)(F)F)C(=O)Nc1ccccc1F,-32.2%
3,CCCC(=O)N(CCN1CCOCC1)c1nc2ccc(OCC)cc2s1,40.2%
4,COc1ccc2c(c1)C(=O)CC(c1ccccc1)O2 (stereo unspecified),17.3%
5,COC(=O)C(C)Sc1ccc2nnc(-c3cccc(F)c3)n2n1 (stereo unspecified),-12.2%
6,O=C(NCCCO)c1cc2c([nH]c3ccccc32)c(-c2ccc(F)cc2)n1,73.4% (active)
7,Cc1ccc(OCC(=O)NC(C)c2ccccc2)cc1C (stereo unspecified),0.888%
8,O=C(NC1=CC(=O)c2ccccc2C1=O)c1ccccc1,2.35%
9,CCN1/C(=C/C(=S)Nc2ccccc2)Sc2ccccc21,80.2% (active)
10,Cc1nc2ccc(N)nc2nc1C,22.1%
11,CC(=NNC(=O)c1ccncc1)c1ccc(Cl)c(Cl)c1,6.02%
12,CNc1nc(-c2ccccc2)cc(-c2ccccc2)n1,21.8%
13,N#CC1(Nc2ccc(-c3ccc(Cl)cc3)cc2)CCCC1,5.44%
14,CCOc1cc(N2CCOCC2)c(OCC)cc1NC(=O)c1cc(C)nc2ccccc12,20.8%
15,O=C1CC(C(=O)O)NC(=S)N1 (stereo unspecified),-3.49%
16,CN(C(=O)c1cccc(NC(=O)Cc2ccc(NC(=O)C3CCCN(C(=O)C4CC4)C3)cc2)c1)C1CC1 (stereo unspecified),70%
17,Cc1cc(C)cc(OCC(=O)NC(C)c2ccccc2)c1 (stereo unspecified),-23.6%
18,COc1ccc(CCC(=O)Nc2ccc(Cl)c(S(=O)(=O)N3CCOCC3)c2)cc1OC,60.3%
19,O=C(N/N=C/c1ccoc1)c1ccc(Cl)cc1Cl,-28.2%
20,CCOc1ccc(-n2c(O)c(/C=N/Nc3nnc(C)c(=O)[nH]3)c3ccccc3c2=O)cc1,108% (active)
21,COc1ccc(C(=O)Nc2ccc(N3CCC(C)CC3)cc2)cc1Br,94.5% (active)
22,O=C(CN1CCC(NC(=O)Nc2ccccc2)CC1)Nc1cccc([N+](=O)[O-])c1,30.9%
23,O=C(COC(=O)c1ccc(O)cc1O)NC(=O)c1ccccc1,-38.7%

row,SMILES,inhibition
1,CNc1nc(=O)n(C2CCCO2)cc1C (stereo unspecified),0.704%
2,COc1cccc(NC(=O)CN2CCN(c3nc(-c4cccc(OC)c4)cs3)CC2)c1,19.1%
3,CC(C)(C)OC(=O)NNc1c2ccccc2nc2ccccc12,23.2%
4,CCC(C)C1(C2CCCC2)NC(=O)NC1=O (stereo unspecified),-1.25%
5,O=C(Nc1c[nH]c(=O)[nH]c1=O)OCc1ccccc1,-8.08%
6,COc1ccc(CNCCCn2cnc3c(OCc4ccccc4)ncnc32)cc1,-7.17%
7,CCN1C[C@@H]2[C@@H]3C(=O)N(C)C(=O)[C@@H]3[C@](C)(C1=O)N2C(=O)c1ccccc1,27.8%
8,CCc1c(Nc2ccccc2Cl)nc(N)[nH]c1=O,-15.3%
9,C#CCOCCOCCOCCNc1nc(N2CCN(C(=O)Cn3cc(CCO)nn3)CC2)nc(N2CCN(C(=O)[C@H](CCCCN)n3cc(CCCC)nn3)CC2)n1,-18.7%
10,COc1ccc(S(=O)(=O)N2CCc3ccccc32)cc1C(=O)Nc1cc(S(C)(=O)=O)ccc1Cl,27.5%
11,COc1ccc(C(=O)Nc2ccc(C3(C#N)CCCC3)cc2)cc1OC,82% (active)
12,Cc1ccc(C)c(N2CCN(C(=O)CCCCn3c(=O)[nH]c4ccccc4c3=O)CC2)c1,16.6%
13,CC1=CC(C)(C)N(C(=O)CSc2nnc(-c3ccccc3)o2)c2ccc(C)cc21,73.5% (active)
14,COc1ccc(OC)c(-c2csc(NC(=O)COC(=O)C3CC3)n2)c1,29.7%
15,CCCCC(=O)Nc1nc(C)c(-c2csc(Nc3ccc(Cl)cc3)n2)s1,103% (active)
16,Cn1nc(-c2ccc(Cl)cc2)c2cc(C(=O)NCc3ccco3)sc21,90.1% (active)
17,O=S1(=O)CSCS(=O)(=O)C1,-19.5%
18,CCC1([N+](=O)[O-])COC(c2ccc(C)cc2)OC1 (stereo unspecified),-12.8%
19,CC(Nc1ccc([N+](=O)[O-])cc1[N+](=O)[O-])c1ccccc1 (stereo unspecified),21.4%
20,CCOC(=O)COc1ccc([N+](=O)[O-])cc1,-24.5%
21,COc1ccc(-c2nnn(CC(=O)N(CCO)C(C(=O)NC3CCCC3)c3ccc(F)cc3)n2)cc1 (stereo unspecified),10.5%
22,C/C(=N\NC(=O)c1ccc2ccccc2c1)c1cccnc1,-22.1%
23,COc1ccc(OC)c(NC(=O)CC(Cc2ccccc2OC)C(=O)O)c1 (stereo unspecified),-10.9%

row,SMILES,inhibition
1,CCOc1ccc(-c2nnn(CC(=O)N3CCN(c4ccc(OC)cc4)CC3)n2)cc1OCC,82% (active)
2,COc1ccc(S(=O)(=O)N2CCCCC2)cc1NC(=O)c1cc([N+](=O)[O-])ccc1N1CCOCC1,23.2%
3,CN(C)c1ccc(CSc2ccccc2)cc1,-8.91%
4,CC[C@@H]1Cc2cc(O)ccc2C2=C1c1ccc(O)cc1C[C@H]2CC,76.1% (active)
5,Cc1cccc(NC(=O)c2sc3nc(N4CCOCC4)c4c(c3c2N)CCCC4)c1,68%
6,O=C(Cc1ccc([N+](=O)[O-])cc1)NCCc1ccc2c(c1)OCO2,30.8%
7,O=C(N/N=C/c1ccccc1O)/C(=C/c1ccccc1)CCO,24.8%
8,Oc1c(CN2CCOCC2)ccc(CN2CCOCC2)c1O,0.438%
9,CC/C(=C(/c1ccccc1)c1ccc(OCC[N+](C)(C)C)cc1)c1ccccc1,-44.1%
10,CC(C)(C)c1ccc(C(=O)NCCC(=O)NCc2ccco2)cc1,-4.1%
11,Nc1ccc2[nH]c(=S)sc2c1,5.71%
12,CCCOC(=O)c1[nH]c2c(c1C)C(=O)CC(c1cc(OC)c(OC)c(OC)c1)C2 (stereo unspecified),81.3% (active)
13,O=C(NCC1(N2CCCCC2)CCCCC1)c1cccc(S(=O)(=O)Nc2ccccc2Cl)c1,-8.99%
14,COc1ccc(-n2c(SCC(=O)NCc3ccco3)nnc2-c2c[nH]c3ccccc23)cc1,71.4% (active)
15,O=C(Nc1ccc(F)cc1)N1CCN(c2ccc(F)cc2)CC1,-29.4%
16,CCCCC(=O)N/N=C(\C)CC(=O)Nc1cc(Cl)ccc1OC,27.7%
17,COc1cc(O)c2c(=O)c3c(O)c(O)ccc3oc2c1OC,10.1%
18,CCC(C(=O)OCC(=O)Nc1ccc(C(=O)Nc2ccc(OC)cc2)cc1)c1ccccc1 (stereo unspecified),79.1% (active)
19,COc1ccc(NC(=O)c2cccc(NC(=O)c3ccco3)c2)c(OC)c1,75.7% (active)
20,Cc1ccc(NC(=O)c2ccc(S(=O)(=O)NCC3CCCO3)cc2)cc1C (stereo unspecified),51.6%
21,O=C(Nc1c(Br)cc2c(c1Br)Cc1ccccc1-2)C(F)(F)F,23.8%
22,Cc1csc(NC(=O)Nc2ccccc2[N+](=O)[O-])n1,2.45%
23,CCCN(CC(=O)Nc1ccccc1C)C(=O)c1ccc(OCC(=O)N2CCOCC2)c(OCC)c1,13.8%

row,SMILES,inhibition
1,O=C(NNC(=O)c1ccccc1O)c1ccccc1O,124% (active)
2,CCCCN(C(=O)c1cccc(N2C(=O)c3ccccc3C2=O)c1)c1c(N)n(CCCC)c(=O)[nH]c1=O,9.37%
3,COc1ccc(Cn2cc(CN3CCS(=O)(=O)N(Cc4ccc(-c5cccc(Cl)c5)cc4)C(C)C3=O)nn2)cc1 (stereo unspecified),34.7%
4,COc1ccc(CCNC(=O)COc2cc(C)cc3oc(=O)c(C)c(C)c23)cc1OC,6.42%
5,COC(=O)c1nc2n(n1)C(c1ccc([N+](=O)[O-])cc1)C(C(=O)Nc1ccc(Cl)cc1)=C(C)N2 (stereo unspecified),-8.37%
6,COc1ccc(NC(=S)NCC2CCN(c3ccc(OC)cc3)C2)cc1 (stereo unspecified),27.5%
7,COc1ccc(/C=N/N=C2/C(=O)Nc3ccccc32)cc1O,-2.91%
8,Cc1cc([N+](=O)[O-])ccc1NC(=O)c1ccc(NC(=O)C(C)C)cc1,74.9% (active)
9,CN(C)c1ccc(C2N(C)C(=O)c3ccccc3N2C)cc1 (stereo unspecified),-4.86%
10,CC(=O)Nc1ccc(NC(=O)COc2ccccc2C(=O)Nc2cccc(Cl)c2Cl)cc1,63.3%
11,COc1ccc(OCC(=O)Nc2ccc(N3CCC(C)CC3)cc2)cc1,65.5%
12,COc1ccc(C(=O)NC(=S)Nc2ccccc2N2CCN(S(C)(=O)=O)CC2)cc1OC,74.4% (active)
13,O=C1C(Cl)=C(Oc2ccccc2)C(=O)c2ccccc21,13.1%
14,Nc1cc(=O)n(Cc2ccccc2)c(=O)n1Cc1ccccc1,0.22%
15,COc1ccc(C(CNC(=O)c2cccc(NS(=O)(=O)c3ccc(C)c(F)c3)c2)N2CCCC2)cc1 (stereo unspecified),-24.5%
16,COc1cc(/C=N/NC(=O)Nc2ccccc2)ccc1OCCOc1ccccc1C,71.4% (active)
17,CSCCC(NS(=O)(=O)c1ccc(C)cc1)C(=O)N(C)CC(=O)Nc1ccccc1Br (stereo unspecified),16.3%
18,CCC1(C)COC(c2ccc(OC)c(OC)c2)OC1 (stereo unspecified),-11.4%
19,COc1cccc(C(=O)Nc2nnc(S(=O)(=O)N3CCCCC3)s2)c1,-13.3%
20,CCC(=O)Nc1ccccc1N1CCN(S(C)(=O)=O)CC1,-20.6%
21,CC1CCCC(NC(=O)c2cc(S(=O)(=O)N3CCCCC3)ccc2Cl)C1C (stereo unspecified),11.2%
22,CCN1CCN(c2c(Cl)cccc2NC(=O)c2ccc(Br)o2)CC1,33.7%
